IP6K1 inh – blocks human inositol hexakisphosphate kinase 1 | Q92551 | IP6K1 kinase, ADP-Glo luminescence, 2 h; stronger effect = lower value | activity change, % (series mostly up to about 58 µM) | 140,000 compounds, 0.81% hits | AID 1645851; in the data active means activity change below about -25%
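ADP-Glo luminescence measures ADP made by human IP6K1 during a 2 h RT reaction with ATP/IP6 (mix at 1.3 mM/130 uM); top library doses 57.5 and 19.1 uM final.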
GPT2 inh – inhibitors of human GPT2 alanine aminotransferase | 100,000 compounds, 0.25% hits | Q8TD30 | Potency, µM (titrated, usually from 57.7 µM), for inactives: at the highest dose activity change, negative = inhibition, hits mostly inhibitors | Recombinant GPT2, coupled pyruvate oxidase/HRP Amplex Red fluorescence; further: potency means the concentration at half of the fitted maximal effect; nearly all actives have a fitted effect of over 60% in size
Target sequence (Q8TD30 whole entry, looked up): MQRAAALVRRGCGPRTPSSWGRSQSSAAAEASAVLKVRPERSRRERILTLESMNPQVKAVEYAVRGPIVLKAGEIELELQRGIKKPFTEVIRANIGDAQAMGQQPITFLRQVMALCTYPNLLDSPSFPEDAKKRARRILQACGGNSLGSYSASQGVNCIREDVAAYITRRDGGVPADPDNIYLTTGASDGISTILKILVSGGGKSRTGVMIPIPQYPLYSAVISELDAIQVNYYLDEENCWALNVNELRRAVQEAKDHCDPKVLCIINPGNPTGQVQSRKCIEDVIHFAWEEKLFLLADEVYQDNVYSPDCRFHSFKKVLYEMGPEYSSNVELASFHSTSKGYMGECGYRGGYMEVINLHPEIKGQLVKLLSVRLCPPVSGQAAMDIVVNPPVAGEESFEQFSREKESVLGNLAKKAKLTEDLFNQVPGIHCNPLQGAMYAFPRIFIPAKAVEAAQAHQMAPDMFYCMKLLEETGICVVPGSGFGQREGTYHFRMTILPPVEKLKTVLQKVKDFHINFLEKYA
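Recombinant GPT2 (10ng/uL) with 250uM a-KG and 2mM L-alanine, 30 min at room temperature, in HEPES pH 7.5 buffer. Pyruvate detected by pyruvate oxidase/HRP/Amplex Red fluorescence after 30 min in the dark; AOA (50uM) as positive control.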
SNCA expr inhib – SNCA gene expression inhibition | Potency, µM (titrated, usually from 57.2 µM), without a hit: top-dose activity change, negative = inhibition, hits mostly inhibitors | 140,000 compounds, 0.17% hits | HEK-293 SNCA-luciferase knock-in, luminescence, 24 h | AID 1671194;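 further: potency means the concentration at half of the fitted maximal effect; plate controls were DMSO cells for no effect and cell-free wells for full effect; nearly all actives have a fitted effect of over 45% in size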
SNCA viab count – cell viability loss counter-screen; HEK-293-SNCA-luc viability, GF-AFC fluorescence, 24 h; Potency, µM (titrated, usually from 57.1 µM), inactives show at the highest dose activity change, negative = cytotoxicity, actives largely listed as cytotoxic; 150,000 compounds, 0.12% hits;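 further: potency means the concentration at half of the fitted maximal effect; 0% = DMSO-treated cells and -100% = medium-only wells without cells; nearly all actives have a fitted effect of over 30% in size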
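HEK-293-SNCA-luc cells (1500/well) plated 24 h, then exposed 24 h to a dilution series; GF-AFC added 30 min at 37C, fluorescence 405/540 nm; normalised to medium-only and DMSO wells, Hill fit.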
IP6K1 conf – confirmation of human IP6K1 inhibitors | shares compounds with IP6K1 inh | recombinant IP6K1 kinase, ADP-Glo luminescence, 2 h | Potency, µM (titrated, usually from 49 µM), for inactives: at the top dose activity change, negative = inhibition, most hits filed as inhibitors | 1,200 compounds, 13% hits | AID 1645852; further: potency means the concentration at half of the fitted maximal effect; nearly all actives have a fitted effect of over 65% in size
Numbers without * were called inactive; i = inactive; ? = inconclusive; . = no result given; [ ] = remark or other dose. An excerpt weighted towards active compounds, which were near 1% of everything screened. Unless noted, the call rests on the fitted dose curve; in most records, active means well fitted curve in the direction sought with a large enough effect; inconclusive means small, poorly fitted or top-dose-only effect, or another doubt; inactive means no such curve, though single readings can be large; an effect the other way counts as inactive or inconclusive. Unless noted, on the % scale 0 is the no-effect control and ±100 the full control effect.

SMILES | IP6K1 inh | GPT2 inh | SNCA expr inhib | SNCA viab count | others
COc1ccc(-c2ccc(C(=O)NCc3cccnc3)cc2)nn1 | 8 | . | . | .
COc1cccc(C(=O)NC2CCN(c3nccc(Nc4ccc(C)cc4)n3)CC2)c1 | 2 | i | ? | ?
COc1ccc(Br)cc1[C@@H]1Nc2ccc(C(=O)O)cc2[C@@H]2C=CC[C@@H]21 | -40* | . | -22% | -5% | IP6K1 conf=?
O=C(NCc1cccc(Cl)c1)c1ccc2nc(N3CCCCC3)sc2c1 | -7 | . | 83% | -1%
COc1ccccc1NC(=O)C1=C(C)Nc2nc3ccccc3n2C1c1cccc(Br)c1 (centres undefined) | -26* | . | 0% | 9% | IP6K1 conf=-2%
Cc1ccc(N2CC(NC(=O)c3ccco3)CC2=O)cc1C (centres undefined) | -25* | . | 0% | -2% | IP6K1 conf=-10%
Cc1ccccc1-c1cccc(CN2CCOC(CCN)C2)c1 (centres undefined) | -4 | ? | ? | ?
CCC(=O)OCCCNc1nc(-c2ccc(Cl)cc2)nc2ccccc12 | -25* | . | 11% | -9% | IP6K1 conf=?
Cc1ccc(NC(=O)c2nc(S(=O)(=O)Cc3ccc(F)cc3)ncc2Cl)cc1C | -14 | . | ? | ?
Cc1cc(C)cc(-c2ccc(CN3CCCC(NC(=O)Cc4ccc(F)cc4)C3)cc2)c1 (centres undefined) | -7 | 3% | ? | ?
O=C(Nc1ccc2nn(-c3ccc(F)cc3)nc2c1)c1cccc2c(Cl)cccc12 | -28* | . | 47% | 0% | IP6K1 conf=34%
O=C1NCc2ccccc2CC12CCN(Cc1ccc(-c3ccccc3)cc1)C2 (centres undefined) | -10 | i | ? | -18%
C#C[C@]1(O)CC[C@H]2[C@H]3CCc4cc(OC)ccc4[C@H]3CC[C@@]21C | . | i | 4% | -8%
COc1ccc(CC(=O)NC2CCCN(Cc3ccc(-c4cc(C)cc(C)c4)cc3)C2)cc1 (centres undefined) | 9 | i | -30% | 0%
COc1ccc(NS(=O)(=O)c2cc(-c3onc(C)c3C)ccc2C)c(OC)c1 | 0 | . | 0% | 4%
O=C(Nc1ccc2nc3n(c(=O)c2c1)CCCCC3)c1cccc(C(F)(F)F)c1 | -25* | . | -21% | ? | IP6K1 conf=5%
CCCCC(=O)Nc1ccccc1C(=O)OCc1cc(=O)n2nc(C3CCCCC3)sc2n1 | -28* | . | -1% | -20% | IP6K1 conf=-15%
Fc1ccc(-c2ccc3ncc(Nc4ccc5c(c4)OCO5)n3n2)cc1 | -35* | ? | 3%[87.6 µM] | -25%[87.6 µM] | IP6K1 conf=?
O=C(CCn1cnc2onc(-c3ccc(F)cc3)c2c1=O)N1CCN(c2ccccc2)CC1 | 22 | . | -17% | 2%
O=C1c2cnc(-c3cccc(CO)c3)nc2OCCN1c1ccccc1 | -40* | -6%[88.5 µM] | 7.9µM* | -16%[87.6 µM] | IP6K1 conf=?
Cc1noc(-c2ccc(N3CCC(C)CC3)c([N+](=O)[O-])c2)n1 | -36* | . | 90% | -7% | IP6K1 conf=?
CC(C)(C)NC(=O)C[C@@H]1CCNC[C@@H]1Cc1cc(-c2ccc(C(C)(C)C)cc2)on1 | 13 | -2%[88.5 µM] | ? | ?
NC(=O)COc1ccc(C(=O)N[C@@H]2CN(Cc3ccccn3)CCC[C@H]2O)cc1 | 9 | -14%[88.5 µM] | -28%[87.6 µM] | -1%[87.6 µM]
CN1CCN(c2ccc(-c3cc4c(ccn4C)c(C(=O)NCC4CCOCC4)n3)cc2)CC1 | -9 | i | 7% | -2%
Cc1ccc(-c2cccc(CN3CCCC3C(=O)NCc3cccc(C(F)(F)F)c3)c2)cc1Cl (centres undefined) | 10 | . | . | .
C=C1C(=O)O[C@@H]2[C@H]3C(C)=CC(=O)C3=C(C)[C@@H](OC(=O)/C(C)=C\C)[C@H](O)[C@@H]12 | 8 | 5%[27.3 µM] | . | ?
COc1ccc(-c2nc(C)nc3c2CCN(C(=O)c2ccc(C(F)(F)F)cc2)CC3)cc1 | 14 | ? | -6% | -5%
Cc1nn(-c2ccccc2)c(OC(=O)c2ccc(Br)cc2)c1S(=O)(=O)c1ccccc1 | -32* | . | -23% | 7% | IP6K1 conf=28%
Cc1ccc(-c2csc3ncnc(Nc4ccc(C(=O)O)cc4)c23)cc1 | -25* | . | 22% | -6% | IP6K1 conf=-25%

Screens from PubChem.
